# The supplement of paper PMC7724964
# Biological target: MSH6 89-203 PWWP (domain begin residue: 89, domain end residue: 203), P52701
# Experiment: phage ELISA signal ratio (GST-PRM binding over GST background); higher = stronger binding of peptide-phage to the PRM
# Outline: (§1)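 An M13 phage library with randomized hexadecapeptides on the gene-8 major coat protein, each peptide lacking cysteine and flanked by glycine, was selected for five rounds against human peptide recognition domains fused to the C-terminus of glutathione S-transferase (GST) and expressed in 96-well plates. Approximately 48 clones from rounds 4 and 5 went to phage ELISA. The reported value is the ELISA signal on the GST-domain fusion over the signal on GST alone, and positive clones were sequenced.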
# Sequence of MSH6 89-203 PWWP (domain begin residue: 89, domain end residue: 203), P52701 (P52701 whole entry): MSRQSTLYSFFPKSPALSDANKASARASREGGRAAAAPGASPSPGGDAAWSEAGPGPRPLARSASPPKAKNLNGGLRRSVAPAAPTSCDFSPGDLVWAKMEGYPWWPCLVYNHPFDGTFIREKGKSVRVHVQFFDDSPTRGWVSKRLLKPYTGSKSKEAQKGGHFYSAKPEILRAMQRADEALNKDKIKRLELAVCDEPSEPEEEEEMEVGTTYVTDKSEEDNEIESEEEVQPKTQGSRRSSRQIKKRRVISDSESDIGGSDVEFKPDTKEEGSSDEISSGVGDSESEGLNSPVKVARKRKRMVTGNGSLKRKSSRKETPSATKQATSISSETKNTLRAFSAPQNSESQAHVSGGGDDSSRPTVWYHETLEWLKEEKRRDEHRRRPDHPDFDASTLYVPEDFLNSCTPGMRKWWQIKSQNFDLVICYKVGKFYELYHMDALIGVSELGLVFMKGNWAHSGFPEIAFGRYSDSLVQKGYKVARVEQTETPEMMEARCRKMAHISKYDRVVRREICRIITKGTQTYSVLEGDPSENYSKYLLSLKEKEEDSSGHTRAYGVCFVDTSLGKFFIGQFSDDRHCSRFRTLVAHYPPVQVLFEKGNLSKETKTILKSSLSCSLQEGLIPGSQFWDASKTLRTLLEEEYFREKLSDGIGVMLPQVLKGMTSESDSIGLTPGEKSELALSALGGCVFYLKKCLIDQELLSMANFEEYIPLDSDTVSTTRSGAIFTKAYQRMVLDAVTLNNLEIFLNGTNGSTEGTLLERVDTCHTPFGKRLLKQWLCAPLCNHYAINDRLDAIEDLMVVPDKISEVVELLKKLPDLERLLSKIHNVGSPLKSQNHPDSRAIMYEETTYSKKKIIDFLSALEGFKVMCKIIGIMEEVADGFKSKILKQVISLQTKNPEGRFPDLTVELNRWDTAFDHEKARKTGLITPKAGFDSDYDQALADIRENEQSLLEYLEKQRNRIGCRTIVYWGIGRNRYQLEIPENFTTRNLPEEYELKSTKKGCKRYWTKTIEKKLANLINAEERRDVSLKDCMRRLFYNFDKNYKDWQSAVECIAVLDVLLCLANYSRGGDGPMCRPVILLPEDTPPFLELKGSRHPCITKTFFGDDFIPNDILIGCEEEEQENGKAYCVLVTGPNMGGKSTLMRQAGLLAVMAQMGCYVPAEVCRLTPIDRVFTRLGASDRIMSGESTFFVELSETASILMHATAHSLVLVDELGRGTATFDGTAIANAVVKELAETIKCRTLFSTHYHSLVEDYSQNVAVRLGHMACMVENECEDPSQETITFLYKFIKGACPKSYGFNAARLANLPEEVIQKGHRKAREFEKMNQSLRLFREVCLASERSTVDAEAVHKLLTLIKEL
row,Binder,phage ELISA signal ratio
1,PMWDSVWDHLLTEPPE,5.84
2,TSYDPWVMEGMTQVVA,6.43
3,DYMAIWDHIPLKDAGF,6.88
4,DPMSDLFMHNPFVQEP,7.54

# Biological target: SETD1A 2-220 RRM_1 (domain begin residue: 2, domain end residue: 220), O15047
# Experiment: as above
# Outline: as §1
# Sequence of SETD1A 2-220 RRM_1 (domain begin residue: 2, domain end residue: 220), O15047 (O15047 whole entry): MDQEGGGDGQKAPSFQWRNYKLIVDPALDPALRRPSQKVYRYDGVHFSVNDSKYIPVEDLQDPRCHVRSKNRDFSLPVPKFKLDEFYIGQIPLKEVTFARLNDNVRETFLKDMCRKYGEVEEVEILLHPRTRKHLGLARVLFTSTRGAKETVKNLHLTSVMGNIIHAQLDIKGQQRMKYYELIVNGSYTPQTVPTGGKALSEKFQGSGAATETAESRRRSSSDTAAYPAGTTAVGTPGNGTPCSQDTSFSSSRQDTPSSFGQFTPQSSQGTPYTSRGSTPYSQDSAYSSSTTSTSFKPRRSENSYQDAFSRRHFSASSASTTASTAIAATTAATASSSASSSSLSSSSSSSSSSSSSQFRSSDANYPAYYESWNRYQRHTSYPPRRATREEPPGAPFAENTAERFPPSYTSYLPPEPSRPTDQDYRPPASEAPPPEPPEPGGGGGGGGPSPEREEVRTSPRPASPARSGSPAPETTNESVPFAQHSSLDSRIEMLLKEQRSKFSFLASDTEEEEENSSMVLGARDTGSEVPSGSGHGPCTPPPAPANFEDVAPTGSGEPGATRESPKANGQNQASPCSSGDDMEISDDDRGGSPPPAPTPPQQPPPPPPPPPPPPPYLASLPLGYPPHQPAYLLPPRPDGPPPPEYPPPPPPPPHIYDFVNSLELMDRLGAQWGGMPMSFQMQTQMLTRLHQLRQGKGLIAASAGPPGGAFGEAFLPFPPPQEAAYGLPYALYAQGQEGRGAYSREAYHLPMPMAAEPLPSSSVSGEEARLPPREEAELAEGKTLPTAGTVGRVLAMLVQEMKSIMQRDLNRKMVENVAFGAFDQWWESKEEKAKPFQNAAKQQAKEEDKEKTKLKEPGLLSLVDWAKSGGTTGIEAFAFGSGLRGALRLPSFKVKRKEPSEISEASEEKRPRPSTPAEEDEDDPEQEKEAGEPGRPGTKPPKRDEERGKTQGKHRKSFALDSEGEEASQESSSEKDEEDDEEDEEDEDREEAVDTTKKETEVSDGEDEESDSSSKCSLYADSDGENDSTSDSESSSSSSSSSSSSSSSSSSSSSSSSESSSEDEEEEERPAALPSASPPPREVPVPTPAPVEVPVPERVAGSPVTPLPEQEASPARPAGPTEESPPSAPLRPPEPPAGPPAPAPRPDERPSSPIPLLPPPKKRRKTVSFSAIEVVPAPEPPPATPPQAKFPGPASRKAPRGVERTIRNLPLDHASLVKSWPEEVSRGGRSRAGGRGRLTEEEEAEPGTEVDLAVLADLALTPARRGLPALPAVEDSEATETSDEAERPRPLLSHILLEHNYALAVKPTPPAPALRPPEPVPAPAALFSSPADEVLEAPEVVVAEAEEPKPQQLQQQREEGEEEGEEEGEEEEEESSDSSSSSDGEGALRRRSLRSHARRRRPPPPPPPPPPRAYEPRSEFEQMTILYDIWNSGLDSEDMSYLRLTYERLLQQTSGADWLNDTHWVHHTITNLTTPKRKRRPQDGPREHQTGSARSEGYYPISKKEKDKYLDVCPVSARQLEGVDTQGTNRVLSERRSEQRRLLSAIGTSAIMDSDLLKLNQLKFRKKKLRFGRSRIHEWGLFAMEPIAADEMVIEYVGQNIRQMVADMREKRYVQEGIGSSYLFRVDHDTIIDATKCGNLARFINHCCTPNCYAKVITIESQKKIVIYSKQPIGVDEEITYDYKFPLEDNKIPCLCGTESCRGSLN
row,Binder,phage ELISA signal ratio
1,TSYDPWVMEGMTQVVA,7.68

# Biological target: T1, ZGPAT 120-268 zf-CCCH+TUDOR (domain begin residue: 120, domain end residue: 268), Q8N5A5
# T1 chain: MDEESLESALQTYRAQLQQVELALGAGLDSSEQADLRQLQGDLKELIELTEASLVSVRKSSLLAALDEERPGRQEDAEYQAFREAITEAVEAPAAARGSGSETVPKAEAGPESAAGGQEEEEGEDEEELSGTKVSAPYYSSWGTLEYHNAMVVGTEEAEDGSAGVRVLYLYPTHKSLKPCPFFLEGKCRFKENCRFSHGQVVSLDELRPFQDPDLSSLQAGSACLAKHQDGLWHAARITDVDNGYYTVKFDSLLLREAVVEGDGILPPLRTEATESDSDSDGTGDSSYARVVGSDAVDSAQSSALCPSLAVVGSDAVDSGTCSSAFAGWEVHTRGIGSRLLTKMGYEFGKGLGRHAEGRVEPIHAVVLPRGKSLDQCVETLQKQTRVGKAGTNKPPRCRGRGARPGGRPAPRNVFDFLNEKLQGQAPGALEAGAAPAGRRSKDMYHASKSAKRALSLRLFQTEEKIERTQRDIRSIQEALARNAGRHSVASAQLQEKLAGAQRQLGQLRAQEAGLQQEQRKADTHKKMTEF
# Experiment: as above
# Outline: as §1
row,Binder,phage ELISA signal ratio
1,DPMSDLFMHNPFVQEP,8.79

# Biological target: T2, MYL6 4-151 EF-hand_6 (domain begin residue: 4, domain end residue: 151), P60660
# T2 chain: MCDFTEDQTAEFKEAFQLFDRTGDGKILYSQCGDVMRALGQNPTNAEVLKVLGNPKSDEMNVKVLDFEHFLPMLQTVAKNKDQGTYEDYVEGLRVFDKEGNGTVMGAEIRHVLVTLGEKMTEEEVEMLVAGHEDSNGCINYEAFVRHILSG
# Experiment: as above
# Outline: as §1
row,Binder,phage ELISA signal ratio
1,QWWVFHVGDQMYWAYV,3.08
2,TMMPIWSEGQWWWGHI,3.17
3,YFYTQVNGIWYKWVLS,4.86
4,IFQYIVVQIGNTMYVI,9.03

# Biological target: T3, NFKBIA 70-282 EF-hand_6 (domain begin residue: 70, domain end residue: 282), P25963
# T3 chain: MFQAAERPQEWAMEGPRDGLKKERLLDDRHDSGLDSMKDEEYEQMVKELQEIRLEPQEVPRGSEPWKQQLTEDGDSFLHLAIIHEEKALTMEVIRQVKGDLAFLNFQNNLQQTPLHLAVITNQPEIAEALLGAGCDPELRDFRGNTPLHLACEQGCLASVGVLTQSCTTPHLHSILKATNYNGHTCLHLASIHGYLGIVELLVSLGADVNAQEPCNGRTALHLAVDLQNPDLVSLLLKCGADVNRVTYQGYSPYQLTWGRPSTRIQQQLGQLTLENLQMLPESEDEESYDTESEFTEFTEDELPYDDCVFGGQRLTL
# Experiment: as above
# Outline: as §1
row,Binder,phage ELISA signal ratio
1,GEDPPPYSPLTSPDSG,4.18
2,YFEMLEDDGVWTAPNW,4.27
3,EWFTDHNGADVWLELP,4.99
4,QPLPPPPPPSSIPAPA,5.2
5,YWEHSNELDYWVEFIA,5.67
6,WFGMEPEEQSMEWQKW,6.64
7,MYRAPDAYDDHQVYVS,7.46
8,YMVEEHYYDLMQMLGS,11
9,DQPPPSYSVLTPDVAL,13.8
10,WVDEWTDVVQPMYYYD,18.3

# Biological target: T4, NUP98 730-880 Nucleoporin2 (domain begin residue: 730, domain end residue: 880), P52948
# T4 chain: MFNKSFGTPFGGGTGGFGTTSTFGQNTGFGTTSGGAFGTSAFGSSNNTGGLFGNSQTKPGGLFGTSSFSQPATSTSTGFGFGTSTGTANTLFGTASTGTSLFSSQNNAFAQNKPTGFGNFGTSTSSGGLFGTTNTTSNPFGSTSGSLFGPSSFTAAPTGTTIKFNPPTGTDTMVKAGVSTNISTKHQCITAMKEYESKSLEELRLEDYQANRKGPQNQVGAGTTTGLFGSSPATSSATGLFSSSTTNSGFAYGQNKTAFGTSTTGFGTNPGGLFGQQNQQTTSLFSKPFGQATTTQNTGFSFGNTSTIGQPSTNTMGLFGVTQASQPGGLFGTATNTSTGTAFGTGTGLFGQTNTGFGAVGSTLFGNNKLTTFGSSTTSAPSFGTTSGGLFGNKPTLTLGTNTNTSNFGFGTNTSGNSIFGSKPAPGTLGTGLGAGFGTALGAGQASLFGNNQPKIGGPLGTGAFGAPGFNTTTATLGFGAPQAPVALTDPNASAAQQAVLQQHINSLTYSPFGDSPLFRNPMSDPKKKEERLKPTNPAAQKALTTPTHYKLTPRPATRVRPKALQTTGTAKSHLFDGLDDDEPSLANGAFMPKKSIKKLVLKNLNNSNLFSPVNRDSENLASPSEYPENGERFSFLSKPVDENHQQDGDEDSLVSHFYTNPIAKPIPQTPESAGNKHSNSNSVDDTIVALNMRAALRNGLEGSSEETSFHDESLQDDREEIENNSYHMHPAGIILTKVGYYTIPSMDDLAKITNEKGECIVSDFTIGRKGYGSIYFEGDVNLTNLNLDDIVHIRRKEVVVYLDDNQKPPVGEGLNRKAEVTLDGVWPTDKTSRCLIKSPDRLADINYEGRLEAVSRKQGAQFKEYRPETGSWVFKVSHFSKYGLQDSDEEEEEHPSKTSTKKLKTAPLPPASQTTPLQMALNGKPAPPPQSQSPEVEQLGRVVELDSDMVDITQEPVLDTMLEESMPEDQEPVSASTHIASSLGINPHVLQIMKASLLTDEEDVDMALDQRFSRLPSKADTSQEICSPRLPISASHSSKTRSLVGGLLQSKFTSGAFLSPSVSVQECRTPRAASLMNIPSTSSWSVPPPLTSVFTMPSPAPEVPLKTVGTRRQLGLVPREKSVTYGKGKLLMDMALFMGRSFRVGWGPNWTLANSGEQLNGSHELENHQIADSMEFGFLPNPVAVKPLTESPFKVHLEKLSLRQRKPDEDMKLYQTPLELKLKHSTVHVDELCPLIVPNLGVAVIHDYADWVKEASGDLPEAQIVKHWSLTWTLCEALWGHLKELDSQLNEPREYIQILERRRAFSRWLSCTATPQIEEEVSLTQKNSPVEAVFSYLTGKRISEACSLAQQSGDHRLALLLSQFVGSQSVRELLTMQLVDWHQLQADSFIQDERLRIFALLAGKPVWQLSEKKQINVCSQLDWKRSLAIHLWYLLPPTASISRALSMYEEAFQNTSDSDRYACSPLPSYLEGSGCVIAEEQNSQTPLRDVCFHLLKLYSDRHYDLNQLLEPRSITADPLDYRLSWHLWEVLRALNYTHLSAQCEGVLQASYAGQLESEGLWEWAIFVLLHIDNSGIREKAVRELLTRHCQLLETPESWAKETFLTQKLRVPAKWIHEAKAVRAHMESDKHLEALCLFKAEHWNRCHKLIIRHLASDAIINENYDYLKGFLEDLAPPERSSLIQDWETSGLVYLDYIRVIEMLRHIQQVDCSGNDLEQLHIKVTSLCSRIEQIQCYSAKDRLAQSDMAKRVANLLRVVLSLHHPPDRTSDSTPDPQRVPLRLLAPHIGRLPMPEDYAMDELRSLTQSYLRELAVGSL
# Experiment: as above
# Outline: as §1
row,Binder,phage ELISA signal ratio
1,YWEHSNELDYWVEFIA,16.9

# Biological target: T5, NR1D2 386-579 Hormone_recep (domain begin residue: 386, domain end residue: 579), Q14995
# T5 chain: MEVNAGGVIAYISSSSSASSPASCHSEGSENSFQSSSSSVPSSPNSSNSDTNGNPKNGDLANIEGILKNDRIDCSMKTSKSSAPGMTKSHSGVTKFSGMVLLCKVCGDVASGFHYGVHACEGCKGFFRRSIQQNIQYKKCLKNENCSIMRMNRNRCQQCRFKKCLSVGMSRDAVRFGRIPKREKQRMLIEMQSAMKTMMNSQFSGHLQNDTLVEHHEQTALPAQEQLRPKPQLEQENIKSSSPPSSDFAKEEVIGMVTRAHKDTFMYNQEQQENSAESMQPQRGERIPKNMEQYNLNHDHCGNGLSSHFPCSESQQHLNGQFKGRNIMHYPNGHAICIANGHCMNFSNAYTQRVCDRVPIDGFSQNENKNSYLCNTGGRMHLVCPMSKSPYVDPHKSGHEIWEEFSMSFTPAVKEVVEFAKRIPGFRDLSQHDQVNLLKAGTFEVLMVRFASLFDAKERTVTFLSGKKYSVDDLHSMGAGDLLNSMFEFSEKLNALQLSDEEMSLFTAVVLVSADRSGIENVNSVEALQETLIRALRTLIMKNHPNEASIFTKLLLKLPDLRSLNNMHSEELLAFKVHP
# Experiment: as above
# Outline: as §1
row,Binder,phage ELISA signal ratio
1,PHGITDVWAQWFVEML,5.27
2,WQDAWMQAMEQIYPPL,6.57
3,ENLTALIMAFFSETIQ,9.19

# Biological target: T6, NR1H2 203-460 Hormone_recep (domain begin residue: 203, domain end residue: 460), P55055
# T6 chain: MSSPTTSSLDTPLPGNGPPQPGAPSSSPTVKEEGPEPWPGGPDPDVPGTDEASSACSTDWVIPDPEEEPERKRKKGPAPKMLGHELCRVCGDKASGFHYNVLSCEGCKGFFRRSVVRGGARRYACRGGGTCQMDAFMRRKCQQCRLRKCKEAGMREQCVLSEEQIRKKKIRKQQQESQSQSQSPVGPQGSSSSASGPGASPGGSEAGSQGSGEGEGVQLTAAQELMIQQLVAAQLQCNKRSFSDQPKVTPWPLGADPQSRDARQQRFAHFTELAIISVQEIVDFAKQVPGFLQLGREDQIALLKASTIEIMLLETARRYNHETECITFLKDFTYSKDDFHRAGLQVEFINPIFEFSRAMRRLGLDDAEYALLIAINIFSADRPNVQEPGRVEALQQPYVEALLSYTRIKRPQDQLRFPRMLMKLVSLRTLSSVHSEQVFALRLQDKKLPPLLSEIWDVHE
# Experiment: as above
# Outline: as §1
row,Binder,phage ELISA signal ratio
1,DNPNLTPGLWSWYTFF,11.4
2,DHWWVWGWEAEEYIMP,13.9
3,ESLWIIPSNAYWEQVM,17.3

# Biological target: T7, NR1H3 204-447 Hormone_recep (domain begin residue: 204, domain end residue: 447), Q13133
# T7 chain: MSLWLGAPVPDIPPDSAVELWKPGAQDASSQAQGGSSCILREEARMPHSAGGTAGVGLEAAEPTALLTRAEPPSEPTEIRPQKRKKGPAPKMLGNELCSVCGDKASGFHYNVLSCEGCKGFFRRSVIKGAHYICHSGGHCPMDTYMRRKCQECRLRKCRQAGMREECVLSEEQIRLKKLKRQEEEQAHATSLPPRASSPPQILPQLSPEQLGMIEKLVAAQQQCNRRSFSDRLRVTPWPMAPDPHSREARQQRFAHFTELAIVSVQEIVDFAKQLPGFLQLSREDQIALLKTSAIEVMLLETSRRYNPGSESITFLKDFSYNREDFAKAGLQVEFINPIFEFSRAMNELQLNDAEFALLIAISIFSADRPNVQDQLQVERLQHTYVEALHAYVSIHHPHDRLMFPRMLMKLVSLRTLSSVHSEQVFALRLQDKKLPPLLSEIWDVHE
# Experiment: as above
# Outline: as §1
row,Binder,phage ELISA signal ratio
1,VWPDIYPELQFLHMMY,5.69
2,VDPDWWDWMMSQLDTN,6.41
